Screening results deposited in PubChem BioAssay by several laboratories.
Most compounds without a hit are left out; they make up all but 8.9% or so of the library.
M1 antag: M1 muscarinic receptor (rat) antagonism. P08482. CHO-M1 cells, Fluo-4 calcium, ACh EC80 antagonist mode; stronger effect = lower value. B-score at 10 µM. actives 3.4% (n = 64,000). AID 628;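 active = calcium fluorescence response, raw or row-and-column corrected B-score, differing from the plate sample mean either way at a set confidence level, mostly lower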
M1 ag: agonists of M1 muscarinic receptor; CHO-M1 cells, Fluo-4 calcium fluorescence, agonist mode; stronger effect = higher value; B-score at 10 µM; actives 3% (n = 64,000); AID 626;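 active = fluorescence rise, raw or as B-score row- and column-corrected plate score, outside the 99.7% band of its plate's samples, either direction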
D1 mod: allosteric modulators of human D1 dopamine receptor; P21728; HEK293 D1, CRE-luciferase, dopamine EC30 potentiation; actives deviate in either direction; B-score at 10 µM; actives 5.9% (n = 58,000);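 active = luminescence count or its row- and column-corrected plate score outside the 99.7% band of the plate's sample wells, on either side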
Target sequence (P21728 whole entry, looked up): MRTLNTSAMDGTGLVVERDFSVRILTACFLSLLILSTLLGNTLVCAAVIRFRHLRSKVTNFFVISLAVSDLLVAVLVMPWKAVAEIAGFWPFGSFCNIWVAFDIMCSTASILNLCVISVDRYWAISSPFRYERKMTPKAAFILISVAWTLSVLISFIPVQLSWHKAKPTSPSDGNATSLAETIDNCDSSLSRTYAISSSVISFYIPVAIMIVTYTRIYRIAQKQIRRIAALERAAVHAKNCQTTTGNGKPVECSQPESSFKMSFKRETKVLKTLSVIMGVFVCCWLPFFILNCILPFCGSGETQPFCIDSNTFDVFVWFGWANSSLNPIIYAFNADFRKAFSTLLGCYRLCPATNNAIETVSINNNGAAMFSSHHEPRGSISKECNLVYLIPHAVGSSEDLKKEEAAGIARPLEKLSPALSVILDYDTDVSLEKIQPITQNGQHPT
WNV protease inh: blocks West Nile virus NS2B-NS3 protease activity | actives 0.18% (n = 65,000) | z-score (no concentration beside the values) | WNV NS2B-NS3 protease, fluorogenic substrate Ex360/Em465; stronger effect = lower value | P06935 | AID 577; in the data active = z-score below about -3
Htt clearance: compounds clearing mutant huntingtin protein | HeLa Exon1htt(103Q)mCFP, aggregate imaging; zero = plate's median compound well | inhibition, % at 1.5 µM | actives 0.42% (n = 47,000) | AID 853;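 active = inhibition of aggregate fluorescence above about 70%, also judged a hit by eye on the cell image, limit read from the data, passing the limit was not always enough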;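 note: cells exposed to compound for three days before fixation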
Hits are given with their value; i = inactive; nt = no result shown.

SMILES	M1 antag	M1 ag	D1 mod	WNV protease inh	Htt clearance
O=C(c1ccc(Cl)s1)N1CCN(c2nc3ccccc3s2)CC1	i	i	i	i	nt
COc1cccc(-c2cc(C(=O)Nc3cnn(Cc4ccc(F)cc4)c3)no2)c1	i	i	-3	i	i
CCN1CCN(c2nc(-c3cccnc3)nc3ccccc23)CC1	i	i	-4.34	i	nt
CCc1cc2c(=O)c(-c3ccc4c(c3)OCCO4)coc2cc1OC(=O)c1ccco1	i	i	-2.9	i	i
O=C(O)CSc1nnc(-c2ccc(S(=O)(=O)N3CCCC3)cc2)n1Cc1ccco1	i	i	-4.1	i	i
CCCNC(=O)CC(NS(=O)(=O)c1ccc(Cl)cc1)c1ccco1 (stereo not given)	i	i	i	i	i
COc1ccccc1NC(=O)N1CCN(c2cc(-c3ccccc3)nc3ncnn23)CC1	i	6.3	i	i	i
CCOC(=O)c1[nH]c2ccccc2c1NC(=O)CC	i	i	i	-4	nt
O=C(CSc1ncnc2c1nnn2-c1ccc(F)cc1)NCC1CCCO1 (stereo not given)	i	i	i	i	i
CCCCN(CC)CCNC(=O)c1cc2c(C)nc3ccccc3c2o1	i	i	i	i	nt
CCCCOC(=O)Nc1cc(C(=O)OC)ccc1C(=O)OC	i	i	-7	i	nt
Cc1cc(C)cc(N2CC(c3nc4ccccc4n3C)CC2=O)c1 (stereo not given)	i	i	i	i	nt
Cc1ccc2cc(C#N)c(NCc3ccco3)nc2c1	i	i	6.7	i	i
Cc1cccc(N(C)C(=O)c2cc3cc4ccc(C)cc4nc3o2)c1	i	i	i	i	nt
O=C(Nc1nc2ccccc2[nH]1)C1CCCO1 (stereo not given)	i	i	i	i	nt
CCCCn1c(=N)n(CC(O)COc2ccc(C)cc2)c2ccccc21 (stereo not given)	i	i	i	i	i
C=CCc1c(C)nc(SC)nc1Nc1ccccc1	nt	nt	nt	nt	i
O=C(CNC(=O)c1ccccc1)NC1(C(=O)NC2CCCC2)CCCCC1	i	i	i	i	nt
Cc1cc(=O)oc(C)c1C(=O)N1CCN(C(c2ccccc2)c2ccccc2)CC1	i	i	i	i	nt
CCCCOc1ccc(C2C3CN(C(=O)OCC)CC=C3C(C#N)=C(N)C2(C#N)C#N)cc1OC (stereo not given)	i	i	i	i	i
O=C1c2ccccc2C(=O)C1c1nccc2ccccc12	i	i	-6.8	i	nt
CC(=O)c1sc(NC(=O)c2ccccc2F)nc1C	i	i	-5.1	i	nt
c1ccc2c(c1)nc(N1CCN(C3CCCCC3)CC1)c1nnnn12	i	i	i	i	nt
COC(=O)c1ccccc1NC(=O)CSc1nc(O)cc(=O)n1C1CCCC1	i	44	i	i	nt
Cc1ccc(OCCn2cc(/C(N)=N/O)c3ccccc32)cc1C	i	i	-3.1	i	i
SMILES	M1 antag	M1 ag	D1 mod	WNV protease inh	Htt clearance
Cc1ccccc1C(=O)Nc1ccc2c(c1)OCO2	i	i	-4.3	i	nt
CCN(CC)C(=O)C(C)OC(=O)COc1ccc(Cl)cc1C (stereo not given)	1.86	i	i	i	i
CSC1=NCCN1C(=O)c1ccco1	i	i	i	i	i
COc1cc(SC)ccc1C(=O)Nc1ccc2c(c1)OCCO2	i	i	-4.2	i	nt
CCN(C(=O)COc1ncnc2ccc(Br)cc12)C1CCS(=O)(=O)C1 (stereo not given)	i	i	i	i	i
COc1ccc(C2C(C(=O)N3CCC(C)CC3)c3ccccc3C(=O)N2C)cc1 (stereo not given)	i	i	i	i	i
COc1ccc(NC(=O)CCn2cccc2)cc1	i	i	i	i	i
O=C(Nc1ccc2c(c1)nc1n2CCSC1)c1ccccc1	i	i	-3.7	i	i
O=C(Nc1ccccc1)N1CCN(Cc2ccc3c(c2)OCO3)CC1	i	i	i	i	i
N#Cc1sc2nc3c(c(-c4cccnc4)c2c1N)CCC3	i	i	5.2	i	nt
Cc1ccc(C2C(C#N)=C(N)SC(N)=C2C#N)cc1	i	i	i	i	i
C=CCn1c(NC(=O)c2ccccc2)c(C#N)c2nc3ccccc3nc21	i	21	i	i	nt
Cc1nn2cc(-c3ccc(Cl)cc3)nc2s1	nt	nt	nt	i	i
O=C(Cc1cccs1)N1CCN(c2ccccn2)CC1	i	i	-4.5	i	i
Cc1nc2c(C(=O)NCc3ccco3)cnn2c(C)c1Cc1ccc(F)cc1Cl	i	i	i	i	i
O=C(OCc1cc(=O)n2c(n1)sc1ccccc12)c1ccc2c(=O)n3c(nc2c1)CCC3	i	i	4.2	i	nt
O=C(Cn1cc2c(n1)CCCC2)Nc1cc(-c2cccc(Cl)c2)no1	i	i	i	i	nt
Cn1cccc1CNC(=O)Nc1ccc(Cl)c(Cl)c1	i	i	i	i	i
Nn1c(SCC(=O)NCc2ccccc2)nnc1C1CC1	i	i	i	i	i
CC12CCC(C(=O)NCc3ccccc3)(OC1=O)C2(C)C (stereo not given)	i	i	i	i	nt
CCOc1ccc(C(=O)Nc2cccc(C)n2)cc1	i	i	-6.5	i	nt
Cc1ccc(-n2nnnc2SCC(=O)c2cc(C)n(-c3cc(C)on3)c2C)cc1	0.82	i	i	i	i
Cc1cc(C)cc(NC2=NC3(CCCCC3)N=C(N)N2)c1	i	i	-5.3	i	i
CCOc1ccccc1N(CC(=O)NC1CCCC1)C(=O)CCC(=O)Nc1cc(C)on1	i	i	i	-8.6	i
CCOc1ccc(NC(=O)c2ccccc2O)cc1	i	i	-4.71	i	nt
SMILES	M1 antag	M1 ag	D1 mod	WNV protease inh	Htt clearance
CCCCc1cc(=O)oc2cc(C)c(CN3CCCC3)c(O)c12	i	i	i	i	i
CCCCOC(=O)CSc1nc2c(c(=O)[nH]c(=O)n2C)n1C/C=C(\C)Cl	i	i	i	i	i
CCOc1cc2[nH]c(=O)n(CC3CCC(C(=O)NC(C)CC)CC3)c(=O)c2cc1OCC (stereo not given)	1.08	i	i	i	nt
CC(Sc1nc(N2CCOCC2)nc(N2CCOCC2)n1)C(=O)Nc1ccccc1 (stereo not given)	i	i	i	i	nt
CCOC(=O)CNc1c(-c2ccc(O)cc2)nc2ccc(Cl)cn12	i	7.8	-4.4	i	i
O=C(Nc1ccc(Cc2ccc(NC(=O)N3CCOCC3)cc2)cc1)N1CCOCC1	i	i	i	i	nt
O=C(CCCCn1c(=O)[nH]c2ccccc2c1=O)N1CCN(c2ncccn2)CC1	i	i	i	i	nt
CC(C)c1ccc(O)c(NC(=O)c2ncn[nH]2)c1	2.3	i	i	i	nt
C=CCNc1nc(Nc2ccc(-c3nc4ccccc4o3)cc2)nc(N2CCOCC2)n1	nt	nt	nt	nt	i
CCOc1cc(C(=O)Nc2ccc(S(=O)(=O)Nc3cc(C)on3)cc2)cc(OCC)c1OCC	i	-3.5	i	i	i
Cc1cc(NC(=O)c2ccc3c(c2)OCCO3)no1	i	i	-6.4	i	nt
COc1ccc(-c2nnc(SCC(=O)/C(C#N)=C(\C)N)o2)cc1	i	i	-3.2	i	nt
